LANA-H2A inh: blocks KSHV LANA binding to histone H2A/H2B; Q9QR71; cell-free LANA-H2A/H2B peptide, fluorescence polarization; inhibition, % (test concentration not listed); hit rate 0.6% among 320,000; in the data active = inhibition mostly above about 10%, no sharp cut-off; inactive = mostly below about 6.7%
rCAG binder: molecules binding r(CAG) RNA repeats. inhibition, % at 3 µM. hit rate 1.3% among 370,000. r(CAG) RNA repeat, TO-PRO-1 dye displacement fluorescence;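 active = inhibition above the plate cutoff, the mean of all test compounds on that plate plus 3 SD, cut at about 35% in these data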;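 note: 0% = DMSO alone and 100% = 100 µM mitoxantrone as full dye displacement; higher means more dye released from RNA so lower well fluorescence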
PRMT1 FP inh: inhibitors of human PRMT1; Q99873; recombinant PRMT1, activity-based probe fluorescence polarization; inhibition, % at 2.79 µM; hit rate 1.3% among 370,000;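 active = inhibition above about 21% made by adding two undisclosed values, limit read from the data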
ALR H2O2 inh: inhibitors of human sulfhydryl oxidase ALR; P55789; purified ALR, DTT oxidation, H2O2 HRP-luminol luminescence; AID 485317; hit rate 3.8% among 290,000; inhibition, % (concentration not given with the values);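 active = mean replicate inhibition above about 79%, with every replicate also reaching it, limit read from the data; inconclusive = only one of the two criteria met; inactive = mean below limit and not every replicate reaching it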
Target sequence (P55789 whole entry, looked up): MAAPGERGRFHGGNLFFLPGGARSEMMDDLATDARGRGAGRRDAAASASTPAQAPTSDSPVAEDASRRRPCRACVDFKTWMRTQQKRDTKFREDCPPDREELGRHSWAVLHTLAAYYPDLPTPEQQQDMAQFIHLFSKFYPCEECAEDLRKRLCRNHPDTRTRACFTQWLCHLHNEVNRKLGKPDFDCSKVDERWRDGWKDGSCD
Rtt109 Vps75: blocks Candida albicans Rtt109/Vps75 acetyltransferase activity. AID 540336. hit rate 0.16% among 330,000. Q5AAJ8. inhibition, % at 34.9 µM. purified Rtt109/Vps75, ThioGlo CoA-SH fluorescence, 4 h;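 active = inhibition of at least 50% in every replicate; inconclusive = best replicate reaches 50% inhibition but some replicates fall short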
Target sequence (Q5AAJ8 whole entry, looked up): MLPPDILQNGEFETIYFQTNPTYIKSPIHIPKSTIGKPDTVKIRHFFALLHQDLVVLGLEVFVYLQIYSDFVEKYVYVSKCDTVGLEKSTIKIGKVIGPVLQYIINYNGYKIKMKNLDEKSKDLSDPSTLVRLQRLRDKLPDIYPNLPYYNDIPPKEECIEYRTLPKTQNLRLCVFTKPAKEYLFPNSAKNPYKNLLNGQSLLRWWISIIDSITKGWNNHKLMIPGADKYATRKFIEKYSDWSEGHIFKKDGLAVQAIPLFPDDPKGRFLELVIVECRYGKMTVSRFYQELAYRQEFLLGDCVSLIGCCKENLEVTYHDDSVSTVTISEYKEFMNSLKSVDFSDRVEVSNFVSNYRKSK
ABHD5-PLIN5 inh: ABHD5-PLIN5 protein interaction inhibition | inhibition, % at 4 µM | Split G. princeps luciferase complementation, luminescence, 4 h | Q00G26+Q8WTS1 | hit rate 0.78% among 360,000;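 active = inhibition above the mean inhibition across every tested compound plus 3 SD, cut at about 22% in these data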;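 note: 0% = DMSO only wells and the 100% control is not disclosed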
PRMT1 inh conf: confirmation of human PRMT1 inhibitors. shares compounds with PRMT1 FP inh. recombinant His-PRMT1, activity-based probe fluorescence polarization. inhibition, % at 2.79 µM. hit rate 42% among 3,300;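 active = mean inhibition across replicates above the hit cutoff derived for the earlier primary screen, cut at about 22% in these data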
Active calls of the source: *; i = inactive; ? = inconclusive; nt = no result shown; + = active, no number. Hits are enriched below; roughly 5.9% of the tested compounds scored in any of these assays.

SMILES	LANA-H2A inh	rCAG binder	PRMT1 FP inh	ALR H2O2 inh	Rtt109 Vps75	ABHD5-PLIN5 inh	PRMT1 inh conf
CC1(C(=O)O)CCCN(C(=O)c2ccc3c(c2)C(C)(C)CCC3(C)C)C1 (stereo not drawn)	nt	16	5	nt	nt	-3	nt
O=C(O)c1ccccc1-c1ccc(/C=C/c2cc(C(F)(F)F)[nH]c(=O)n2)o1	nt	i	29*	nt	2	18	25*
CCc1ccccc1NC(=O)CSc1nnc([C@@H](N)Cc2ccccc2)o1	-2	-4	43*	-6	nt	4	28*
O=C(CC(SCCO)c1ccc2c(c1)OCO2)c1ccco1 (stereo not drawn)	0	7	39*	97*	-199	11	44*
Cc1ccc(CNC(=O)CSc2c3c(nc4cc(Cl)ccc24)CCCC3)o1	-1	13	60*	nt	0	12	16
CCN1CCN(c2nc3c(c(=O)[nH]c(=O)n3C)n2Cc2cccc(C)c2)CC1	nt	-2	1	nt	nt	-1	nt
COc1cccc(NC(=O)Cc2ccccc2)c1	-2	0	-1	2	1	0	nt
COC(=O)[C@H](C(C)C)N(CCc1cn(Cc2ccc(C)cc2)nn1)S(=O)(=O)c1ccc(F)cc1Br	nt	6	-2	nt	nt	nt	nt
OC(c1ccccc1)(c1nc(/C=C/c2ccc(C(F)(F)F)cc2)cs1)C(F)(F)F (stereo not drawn)	nt	3	-1	nt	nt	-15	nt
O=C(CCC(=O)N1CCOc2ccccc21)N1CCN(c2ccccc2)CC1	3	-1	55*	98*	3	5	7
CN(CC(=O)N/N=C/c1ccc(F)cc1)S(=O)(=O)c1ccccc1	nt	1	3	nt	nt	4	nt
CCN(CC)c1ccc(/C=N/N(c2ccccc2)c2ccccc2)c(O)c1	-1	2	1	0	-7	-5	nt
Cc1cc2nc(CO)[nH]c2cc1C	3	0	3	6	4	8	nt
COc1ccc(NC2CCCN(C(=O)CCc3cccc(Cl)c3)C2)cc1 (stereo not drawn)	-4	-7	3	nt	19	-1	nt
Cc1ccc(CN2CCCCC(NC(=O)c3ccc(-c4ccccc4)cc3)C2=O)cc1 (stereo not drawn)	nt	7	1	nt	nt	nt	nt
O=C1CN(S(=O)(=O)c2cc(Br)ccc2Br)CCN1	0	1	-7	-6	-3	-9	nt
O=C(CSc1nnc(-c2cc3ccccc3cc2O)n1Cc1ccco1)N1CCc2ccccc2C1	1	17	32*	9	-3	6	5
CC(=O)Nc1ccc(NC(=O)CSC2=NS(=O)(=O)c3cc(Cl)ccc3N2)cc1	nt	22	-3	nt	-5	-5	nt
CCOC(=O)c1c(-c2cccs2)csc1N	-1	0	7	11	-14	-8	nt
N#CCc1c(C#N)c(N)nc(N2CCOCC2)c1C#N	2	1	38*	46	0	22*	-2
O=C(Nc1ccccc1)C(Cl)C(=O)c1ccccc1 (stereo not drawn)	-5	-1	62*	15	6	20	79*
Brc1cccc(Cn2ccc3ccc(-c4ccc5ccn(Cc6cccc(Br)c6)c5c4)cc32)c1	nt	11	0	nt	nt	nt	nt
COc1ccc2c3c(cccc13)C(=O)CC2	+	i	145*	11	-2	10	81*
COc1cccc(N2CCN(C(=O)c3ccc(CS(=O)c4ccccc4Cl)o3)CC2)c1 (stereo not drawn)	-9	-3	-1	63	2	5	nt
Cc1ccc(C)c(NC(=S)N2CCN(c3ccccn3)CC2)c1	-3	-5	1	-1	-9	-4	nt
SMILES	LANA-H2A inh	rCAG binder	PRMT1 FP inh	ALR H2O2 inh	Rtt109 Vps75	ABHD5-PLIN5 inh	PRMT1 inh conf
Cc1nnc(SCC2=C(C(=O)O)N3C(=O)C(NC(=O)Cn4ncc(Cl)c4C)C3SC2)s1 (stereo not drawn)	-2	18	50*	-6	-9	8	37*
Cc1cc2ccccc2n1CCNC(=O)c1ccc(Br)o1	3	13	27*	nt	-5	-2	1
COc1ccc(N=C2Sc3ccccc3[C@@H]3C[C@H]4[C@H](CON4C)CN23)c(OC)c1	nt	1	-3	nt	nt	nt	nt
Cc1ccc(C(O)c2ncc(-c3cccc(C(F)(F)F)c3)[nH]2)cc1F (stereo not drawn)	nt	-1	-1	nt	nt	-1	nt
O=C(NCc1ccc(F)cc1)c1cc(C2CCCCN2C(=O)c2ccc(Cl)cc2)on1 (stereo not drawn)	nt	3	-1	nt	nt	-9	nt
CCOc1cc(/C=N/NC(=O)CSc2nncn2C)ccc1OCC(N)=O	-3	-1	5	nt	-2	8	nt
COC(=O)C1=C(C)N(Cc2cccc(C(F)(F)F)c2)C(=NCc2ccc3c(c2)OCO3)NC1c1cccc(F)c1 (stereo not drawn)	nt	5	-4	nt	nt	nt	nt
COC(=O)Nc1ccc(SCC(=O)c2ccccc2)cc1	4	-4	26*	99*	5	-2	21
COC(=O)c1ccc(N2C(=O)CC(Sc3n[nH]c(C)n3)C2=O)cc1 (stereo not drawn)	-2	11	44*	nt	-3	8	50*
COc1ccc(C(=O)Nc2ccccc2C(=O)NCCN2CCOCC2)cc1OC	-2	-6	25*	1	-8	1	-2
Fc1ccc(NC(=S)N2CCSC2c2cccs2)cc1 (stereo not drawn)	3	-1	53*	-5	-2	-16	6
Cc1cccc(CCNC(=O)Cn2ncc3c2-c2cc(C)ccc2OC3)c1	nt	0	6	nt	nt	nt	nt
O=c1[nH]c(-c2ccccn2)nc2sc(-c3ccccc3)cc12	nt	4	33*	nt	-27	-1	-5
CCC1(C)Cc2c(C#N)c(N)sc(=S)c2CO1 (stereo not drawn)	1	9	28*	1	-3	-11	27*
CC(O)(c1cccc(F)c1)c1nc(-c2cc(F)cc(F)c2)cs1 (stereo not drawn)	nt	0	3	nt	nt	-17	nt
COC(=O)c1ccc2nc(-c3ccco3)c(Cc3ccccc3OC)n2c1	nt	22	44*	nt	nt	nt	28*
CN1CCN(CC(C)(C)NS(=O)(=O)c2ccc(Cl)cc2)CC1	11	-2	-3	1	-4	1	nt
N=c1sccn1CC(=O)Nc1cccc2ccccc12	-3	5	1	-31	4	4	nt
CCN(CC)CCn1c2ccccc2c2n[nH]c(=S)nc21	-1	-5	85*	94*	-3	-17	58*
Cc1ccc(CNC(=O)C2CCN(S(=O)(=O)c3cccs3)CC2)o1	0	13	29*	nt	3	14	4
Cc1ccc(C2CC2c2n[nH]c(=S)n2-c2cccc(C)c2)cc1 (stereo not drawn)	-1	5	26*	-8	11	-19	17
CN(C)CCCn1c2c3ccccc3ccc2c2oc(=O)c3ccccc3c21	nt	13	29*	nt	1	-29	1

Source: PubChem
